In the library only some 10% were active in any assay of this set; here they are far more common.
CCT modulator: changes cytosolic chaperonin activity | purified chaperonin ATPase assay, HTRF ADP detection, 30 min | activity change, % (concentration not given with the values), hits read low | 0.3% of 360,000 active | AID 651819; in the data active = activity change below about -30%
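We incubate TRiC, 40 or 20 nM final, with library compounds at 76 uM and 10 uM ATP for 30 min at 37 °C. ADP formed is detected with Transcreener HTRF reagents after 30 min at room temperature.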
VDR inhibitor: blocks the human vitamin D receptor; 0.93% of 400,000 active; P11473; Potency, µM, for the others: max response, negative = inhibition, usual class: inhibitors; VDR-SRC2-3 peptide fluorescence polarization, 2 h; note: potency is the fitted concentration of half-maximal effect
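Reagent solutions, kept cold and dark, are dispensed first; compounds are then pinned in at 23 nl, plates briefly spun, and incubated 2 h at ambient temperature. Inhibition of VDR–SRC2-3 peptide binding is read by fluorescence polarization.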
PLK1 PBD inh: inhibitors of human PLK1 polo-box domain binding; Plk1 PBD binding of FITC phosphopeptide, fluorescence polarization; 2.8% of 360,000 active; P53350; Potency, µM, for the others: max response, negative = inhibition, actives largely listed as inhibitors; note: potency is the fitted concentration of half-maximal effect; series mostly up to about 57 µM; nearly all actives have a fitted effect of over 65% in size
Sfp PPTase inh: inhibitors of Bacillus subtilis Sfp phosphopantetheinyl transferase; Q9F4F7; Biochemical Sfp PPTase activity, qHTS; Potency, µM, for inactives: largest response in the series, negative = inhibition, hits mostly inhibitors; 3.5% of 310,000 active; AID 1490;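 note: the enzyme is Sfp with the accession as filed and its product quenches rhodamine fluorescence; potency is the fitted concentration of half-maximal effect; 0% = enzyme reaction without inhibitor and -100% = no enzyme wells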
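Compounds were incubated with enzyme (final 15 nM) for 15 min at room temperature before substrate addition started the reaction. Fluorescence at 525 nm excitation, 598 nm emission was recorded immediately and after 30 minutes.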
Mm-Cpn inhibitor: inhibitors of Methanococcus maripaludis chaperonin TRiC (MmCpn); 0.031% of 330,000 active; purified Mm-Cpn ATPase, ADP Transcreener TR-FRET; Potency, µM (series often up to 76.9 µM), for inactives: top-dose activity, negative = inhibition, most hits filed as inhibitors; note: potency is the fitted concentration of half-maximal effect; nearly all actives have a fitted effect of over 80% in size
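Compound-treated chaperonin, 25 nM final, turns over 10 uM ATP at 37°C for 30 min following a 10 min preincubation; ADP generated competes with ADP-d2 for Eu-cryptate antibody, lowering FRET.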
G9a block: inhibitors of human histone lysine methyltransferase G9a; AID 504332; Potency, µM (highest dose often 102 µM), inactives show at the highest dose activity, negative = inhibition, actives largely listed as inhibitors; 8.8% of 350,000 active; Q96KQ7; G9a H3K9 monomethylation, AlphaScreen, 2 h; note: potency is the fitted concentration of half-maximal effect; nearly all actives have a fitted effect of over 75% in size
Target sequence (Q96KQ7 913-1193 limits assumed): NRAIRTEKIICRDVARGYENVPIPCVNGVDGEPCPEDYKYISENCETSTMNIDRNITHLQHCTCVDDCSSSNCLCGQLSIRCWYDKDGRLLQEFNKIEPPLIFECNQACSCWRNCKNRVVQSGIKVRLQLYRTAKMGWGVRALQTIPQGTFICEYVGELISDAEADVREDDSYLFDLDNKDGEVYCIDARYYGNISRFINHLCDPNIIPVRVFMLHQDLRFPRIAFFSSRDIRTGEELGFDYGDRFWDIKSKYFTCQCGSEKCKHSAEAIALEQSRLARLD
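Signal arises when biotinylated H3K9 peptide, once monomethylated, bridges streptavidin donor and antibody-captured acceptor beads. Enzyme at 20 nM was preincubated 15 min with test compounds; peptide 500 nM and SAM 20 uM then reacted for 2 h.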
* hit, by the source's call; [ ] = remark or other dose. Unless noted, calls come from the whole dose curve; as a rule, active = well fitted curve in the direction sought with a large enough effect; inconclusive = small, poorly fitted or top-dose-only effect, or another doubt; inactive = no such curve, though single readings can be large; an effect the other way counts as inactive or inconclusive. Unless noted, % is set by controls: 0 for no effect and ±100 for the full control effect.

For CN1CCN(c2ccccc2NC(=O)c2ccc(-c3ccc(Cl)cc3Cl)o2)CC1 the results were CCT modulator -3, VDR inhibitor -25%, PLK1 PBD inh 2%, Sfp PPTase inh 56µM*, Mm-Cpn inhibitor 2% and G9a block 45µM*.
For Cc1cc(C)n(CC(=O)Nc2ccc(F)c(F)c2)c(=O)c1C#N the results were VDR inhibitor -7% and G9a block 17%[59 µM].
C=CCn1c(C)csc1=Nc1ccc(C(=O)O)cc1 was read as CCT modulator -1, VDR inhibitor 16%, PLK1 PBD inh 1%, Sfp PPTase inh -17%, Mm-Cpn inhibitor -1% and G9a block inconclusive.
`CCN(CC)S(=O)(=O)c1cccc(C(=O)NC(C(=O)Nc2nnc(C3CC3)s2)C(C)C)c1` (configuration not stated) gave CCT modulator 0, VDR inhibitor 12%, PLK1 PBD inh 27µM*, Sfp PPTase inh -2%, Mm-Cpn inhibitor 1% and G9a block -3%[59 µM].
For Cc1ccc(NC(=O)C2CCCN(c3ncnc4c3nc3n4CCCCC3)C2)c(Br)c1 (configuration not stated) the results were VDR inhibitor 16% and G9a block 0%[59 µM].
`O=C(Nc1ccc2oc(-c3ccncc3)nc2c1)c1ccc2c(c1)OCCO2` gave CCT modulator -2, VDR inhibitor -3%, PLK1 PBD inh 8%, Sfp PPTase inh inconclusive, Mm-Cpn inhibitor -1% and G9a block 20µM*.
For COc1ccc(C(c2nnnn2CCc2ccccc2)N2CCN(C3CCCC3)CC2)cc1OC (configuration not stated) the results were CCT modulator 2, VDR inhibitor 0%, PLK1 PBD inh 0%, Sfp PPTase inh -2%, Mm-Cpn inhibitor 1% and G9a block 50µM*.
`COc1cc(/C=C2/C(=N)N3C=CSC3=NC2=O)ccc1OCCCOc1cc(C)ccc1C` gave CCT modulator 0, VDR inhibitor -14%, PLK1 PBD inh 2%, Sfp PPTase inh 5%, Mm-Cpn inhibitor -5% and G9a block 83%.
O=C(/C=C/c1ccc2c(c1)OCO2)c1ccc[nH]1 was read as CCT modulator 0, VDR inhibitor 4%, PLK1 PBD inh -27%, Sfp PPTase inh -4%, Mm-Cpn inhibitor -2% and G9a block -2%[59 µM].
Screening Cc1cc(C)c(S(=O)(=O)NCC2CCC(C(=O)NCCc3ccccc3)CC2)c(C)c1 (configuration not stated) returned VDR inhibitor 15% and G9a block 0%[59 µM].
CCC(Cc1c(I)cc(I)c(O)c1I)C(=O)O (configuration not stated) was read as VDR inhibitor 32µM*, Sfp PPTase inh 56µM* and G9a block inconclusive.
Screening O=C(CSc1nnc(NC(=O)C2CCC2)s1)Nc1ccc(N2CCOCC2)cc1 returned CCT modulator 0, VDR inhibitor 2%, PLK1 PBD inh inconclusive, Sfp PPTase inh -5%, Mm-Cpn inhibitor -1% and G9a block 50µM*.
For Cc1ccc(S(=O)(=O)NC(=O)c2ccc(F)cc2)c(C)c1 the results were CCT modulator -1, VDR inhibitor -6%, PLK1 PBD inh -15%, Sfp PPTase inh 17%, Mm-Cpn inhibitor 1% and G9a block -4%.
For CC(=O)Nc1nc2n(n1)C(c1ccc(Cl)cc1)C=C(C)N2 (configuration not stated) the results were CCT modulator 0, VDR inhibitor 26%, PLK1 PBD inh -7%, Sfp PPTase inh 56µM*, Mm-Cpn inhibitor -4% and G9a block inconclusive.
`O=C(CCC1N=C2c3ccccc3N=C(SCc3ccccc3F)N2C1=O)NC1CCCCC1` (configuration not stated) gave VDR inhibitor -5% and G9a block 13%[59 µM].
Screening O=C(NCC1CCCO1)c1ccc(C(=O)NCC2CCCO2)cc1 (configuration not stated) returned CCT modulator 1, VDR inhibitor 2%, PLK1 PBD inh -8%, Sfp PPTase inh 11%, Mm-Cpn inhibitor -3% and G9a block inconclusive.
CCCOC(=O)c1c(-c2ccc(C)cc2C)csc1NC(=O)C1C2CCC(O2)C1C(=O)O (configuration not stated) was read as CCT modulator 0, VDR inhibitor inconclusive, PLK1 PBD inh 12µM*, Sfp PPTase inh inconclusive, Mm-Cpn inhibitor -4% and G9a block 13µM*.
For Cc1ccc(S(=O)(=O)N2CCN(C(=O)CCOc3ccccc3C)CC2)cc1C the results were CCT modulator -2, VDR inhibitor -25%, PLK1 PBD inh -4%, Mm-Cpn inhibitor 0% and G9a block -51%.

Compound activity deposited in PubChem by National Center for Advancing Translational Sciences (NCATS).
